# Compound activity (PubChem BioAssay)
# ALDH1A1 block – ALDH1A1 (human) enzyme inhibition | P00352 | Purified ALDH1A1, NADH fluorescence, propionaldehyde substrate | Potency, µM (top dose mostly 75.3 µM), without a hit: at the top dose activity, negative = inhibition, usual class: inhibitors | actives 7.3% (n = 220,000);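 note: potency is the fitted concentration of half-maximal effect; plate controls were no enzyme wells and a reference inhibitor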
# IMPase inh – IMPase inhibition in cells; P97697; 120,000 tested, under 10 active; CHO-M1 cells, IP1 accumulation, HTRF TR-FRET ratio; inhibition (IP1 accumulation), % at 46.1 µM; active = well fitted curve in the direction sought with a large enough effect in the signal ratio, not every such curve was filed as active; inconclusive = small, poorly fitted or top-dose-only effect, or a change in a side signal; inactive = no such curve, though single readings can be large or run the other way; the % refers to the signal ratio;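 note: cells stimulated with carbachol in lithium chloride buffer; plate controls were DMSO basal wells for no effect and reference inhibitor wells for full effect; higher means more IMPase inhibition seen as more IP1 and lower FRET ratio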
# Target sequence (P97697 whole entry, looked up): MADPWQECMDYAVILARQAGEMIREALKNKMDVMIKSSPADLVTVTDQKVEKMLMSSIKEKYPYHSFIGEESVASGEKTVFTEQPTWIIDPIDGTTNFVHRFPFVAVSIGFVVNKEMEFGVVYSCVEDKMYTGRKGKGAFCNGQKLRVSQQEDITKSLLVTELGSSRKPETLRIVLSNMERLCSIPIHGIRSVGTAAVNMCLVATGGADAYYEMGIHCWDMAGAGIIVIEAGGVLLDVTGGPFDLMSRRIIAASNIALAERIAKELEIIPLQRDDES
#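 The IP-One HTRF competitive assay in carbachol-stimulated CHO-M1 cells quantifies cellular IP1. Compounds spanned up to 46 uM final, and activity is expressed as AC50 from concentration-response fits of the ratio and donor data.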
# HPGD inh – blocks human HPGD enzyme activity; actives 4.3% (n = 150,000); purified HPGD, NADH fluorescence kinetic, PGE2 substrate; Potency, µM, for inactives: top-dose activity change, negative = inhibition, usual class: inhibitors; note: potency is the fitted concentration of half-maximal effect
#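 20 nM HPGD preincubated 15 min at room temperature with compound in 50 mM Tris-HCl pH 8, 0.01% Tween 20. Started with 1 mM NAD+ and 30 uM prostaglandin E2; NADH fluorescence (360/450 nm) read 5 times over 30-s intervals, last minus first.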
# Starred values were filed as active, the others as inactive; u = inconclusive; x = no result shown; [ ] = dose if it differs, or a comment. Shown are actives, neighbours in structure and some others; about 9% of the full set was active somewhere. Unless noted, calls come from the whole dose curve; as a rule, active = well fitted inhibition curve with a large enough effect (not every such curve was filed as active); inconclusive = small, poorly fitted or top-dose-only effect, or another doubt; inactive = no such curve, though single readings can be large or run the other way. Unless noted, % is set by controls: 0 for no effect and ±100 for the full control effect.
SMILES,ALDH1A1 block,IMPase inh,HPGD inh
Cc1ccc(NS(=O)(=O)c2ccc(NC(=O)C3CCCO3)cc2)cc1 (stereo not given),22µM*,8,-29%
Cc1ccc(C(=O)/C=C/c2c[nH]c3ccccc23)cc1,25µM*,8,u
COc1ccc(NC(=O)CSc2ncccc2C(=O)OC(C)C)cc1OC,0.079µM*,9,-14%
O=S(=O)(Nc1nc2ccccc2nc1N1CCN(c2ccccn2)CC1)c1ccc(Cl)cc1,11µM*,9,-8%
C=CCn1c(SCN2C(=O)c3ccccc3C2=O)nc2ccc(Cl)cc2c1=O,-15%,x,-10%
COc1cccc(NC(=S)N2CCN(c3ccc([N+](=O)[O-])cc3)CC2)c1,7.9µM*,x,x
CCc1nc(SCc2ccc(F)cc2)n[nH]1,0%,x,x
O=S(=O)(O)c1cc(O)c2c(N=Cc3ccccc3O)cc(S(=O)(=O)O)cc2c1,u,x,-25%
Cc1sc(NC(=O)CSc2nnnn2C2CCCC2)c(C#N)c1C,u,9,x
COc1ccc(N2CCN(C(=O)c3ccc(N4C(=O)NC5CC4(C)Oc4ccccc45)cc3)CC2)cc1 (stereo not given),-6%,-3,2%
S=C(NCCCN1CCOCC1)Nc1ccc(Cl)c(Cl)c1,0%,x,-5%
CCC1CCCCN1C(=O)COc1ccccc1NC(C)=O (stereo not given),3.5µM*,x,x
O=C(CCc1nc(-c2ccccc2)no1)NC1CCCCC1,u,0,18µM*
O=C(CCc1ccc(S(=O)(=O)N2CCOCC2)cc1)N/N=C/c1ccc(F)cc1F,-9%,x,x
COc1cccc(C2CC(=O)N3CN(c4ccccc4F)CSC3=C2C#N)c1 (stereo not given),25µM*,-4,u
CC1(C)CC2C1CC[C@]1(C)CCC3C(C(=O)O)CC(=O)O[C@]32C1 (stereo not given in full),23%,x,-9%
CC(=O)Nc1nc(SCc2ccc(Cl)cc2Cl)n[nH]1,-3%,1,1%
Cc1cc(NC(=S)NC(=O)c2ccccc2)ccc1-c1cc2ccccc2oc1=O,8.9µM*,x,-5%
COc1ccc(NC(=O)CNS(=O)(=O)c2cccc3nonc23)c(OC)c1,13µM*,-13,u
CCN(CC)S(=O)(=O)c1ccc(OCCNS(C)(=O)=O)cc1,12%,x,x
COc1cc([C@H]2c3cc4c(cc3[C@@H](O[C@H]3O[C@H]5CO[C@@H](C)O[C@H]5[C@@H](O)[C@@H]3O)[C@@H]3COC(=O)[C@H]23)OCO4)cc(OC)c1O,2%[20.9 µM],4[20.6 µM],3%
COc1ccc(CCNC(=O)CN(c2cc(C(F)(F)F)ccc2Cl)S(C)(=O)=O)cc1,x,1,x
COc1cc(C(=O)Nc2ccc3c(c2)C(=O)c2ccccc2C3=O)cc(OC)c1OC,11%,x,-19%
Cn1cccc1/C=C1\SC(=S)N(Nc2ccccc2)C1=O,3.5µM*,x,x
O=C(CCS(=O)(=O)c1cc(Br)cc2c1N(C(=O)C1CC1)CC2)N1CCN(c2cccc(Cl)c2)CC1,x,6,x
SMILES,ALDH1A1 block,IMPase inh,HPGD inh
CCS(=O)(=O)Nc1ccc(NC(C)=O)cc1,8%,-7,25µM*
COc1ccc(C(C)=O)cc1COC(=O)c1ccc2c(c1)OCO2,10µM*,3,-14%
O=C(Cc1ccccc1)NCc1cccnc1,-5%,x,x
Cc1cccc(CSCc2ccc(C(=O)NC3CCCC3)o2)c1,-16%,x,x
CC(=O)c1cccc(NC(=O)CN(C)Cc2ccc(OC(F)F)cc2)c1,11µM*,x,x
Cc1ccc(-n2nnnc2SCC(=O)Nc2ccc3c(c2)OCCO3)cc1C,u,-11,-6%
O=C(C=C1SCCS1)/C=C/c1ccco1,-16%,4,-9%
COCCn1c(SCC(=O)N(C)C2CCS(=O)(=O)C2)nc2ccccc2c1=O (stereo not given),9%,x,x
O=C(Nc1ccc2c(c1)OCCO2)C1CCN(c2nnnn2-c2ccccc2)CC1,3.5µM*,-2,-3%
CC(C)(C)c1nnc(SCC(=O)c2ccccc2)n(N)c1=O,9%,x,25µM*
CC(C)CCNC(=O)C(c1ccncc1)N(C(=O)Cn1nnc(-c2ccc(F)cc2)n1)c1ccccc1F (stereo not given),5%,x,x
CC(C)Cn1c(-c2csc3ccccc23)n[nH]c1=S,u,0,u
CC(C)NC(=O)COc1ccc(/C=N/NS(=O)(=O)c2ccccc2)cc1,15%,5,x
Cc1cc(C(F)F)nn1CC(=O)Nc1cc([N+](=O)[O-])ccc1F,4%,x,-6%
CCN(Cc1ccccc1)C(=O)COc1cc(=O)n(CC)c2ccccc12,u,-1,-24%
O=C(O)CCC/C=C\C[C@@H]1CO[C@H](C(F)(F)F)O[C@@H]1c1ccccc1O,11%,-7,-11%
COC(=O)c1sccc1NC(=S)N1CCCCC1,7.9µM*,-1,u
COc1ccc(C(=O)Nc2ccc(S(=O)(=O)Nc3cc(C)nc(C)n3)cc2)c(OC)c1,u,8,-30%
CCOc1cc(C2c3c(oc4ccc(F)cc4c3=O)C(=O)N2Cc2ccco2)ccc1O (stereo not given),x,5,x
NC(=O)NC(N)=O,-1%,x,-9%
O=c1cc(CSc2nnc(-c3cccs3)n2Cc2ccccc2)nc2sc3ccccc3n12,7.9µM*,1,-6%
Cc1ccc(S(=O)(=O)Oc2ccc(N=Nc3ccc(-c4ccc(N=Nc5c(O)ccc6cc(S(=O)(=O)O)cc(S(=O)(=O)O)c56)c(C)c4)cc3C)cc2)cc1,u,x,-22%
Cc1ccccc1NC(=O)c1ccc(CN(c2ccccc2)S(=O)(=O)c2ccccc2)cc1,33%,x,-25%
CCCC(C)C(=O)Nc1ccc(S(=O)(=O)Nc2nccc(C)n2)cc1 (stereo not given),1%,x,x
O=C(CSc1nnc(-c2ccccc2)n1-c1ccccc1)N1c2ccccc2Sc2ccccc21,u,-5,-15%
